From PubChem BioAssay AID485364 (National Center for Advancing Translational Sciences (NCATS), 2010)
The whole screen tested about 360,000 compounds, of which about 11,000 (3.1%) were called active. Not shown: some 4% with an inconclusive outcome. The call rests on the fitted dose curve; in most records, active means well fitted inhibition curve with a large enough effect; inconclusive means small, poorly fitted or top-dose-only effect; inactive means no such curve, though single readings can be large or run the other way. Shown is part of a subset that was picked to be rich in actives.

Molecular target: Schistosoma mansoni thioredoxin glutathione reductase (TGR) (UniProt Q962Y6)
Experiment: qHTS Assay for the Inhibitors of Schistosoma Mansoni Peroxiredoxins; further: nearly all actives have a fitted effect of over 60% in size
Conditions: purified TGR, DTNB reduction, TNB absorbance 405 nm; series mostly up to 114 µM; activity change, negative = inhibition: at the top concentration
Excerpt: Schistosomiasis is a major neglected tropical disease that currently affects over 200 million. It is caused by different species of flatworms, such as Schistosoma mansoni. Over the last century, drugs to treat the disease have evolved from potassium antimonyl tartrate, artemisinin, oxamniquine, to praziquantel, with praziquantel remaining the universally-used single drug of choice over the past three decades. However, transmission rates have changed little with praziquantel, and there is evidence for the development of drug resistant parasites. Because there is currently no suitable alternative therapy available, there is an urgent need to identify new targets and drugs for schistosomiasis treatment. Thioredoxin glutathione reductase (TGR), one uniquely positioned S. mansoni enzyme, has been identified as a major component of the worms' distinct and compressed antioxidant "firewall". TGR is a multifunctional enzyme that catalyzes the interconversion between reduced and oxidized forms of both glutathione (GSH) and thioredoxins, thus making it an attractive new antiparasitic target. Recently, a quantitative high-throughput screen of the NIH Molecular Libraries Small Molecule Repository (MLSMR, ~71K at the time of the screen in 2007) was performed using an assay that targeted both TGR and peroxiredoxin2 (Prx2, an H2O2-reducing enzymatic component of the S. mansoni redox "firewall") by following the decrease of NADPH fluorescence. […] Additional mechanistic link between exogenous NO donation and parasitic injury for the oxadiazole-2-oxide class of compounds was also expanded and better defined. Although the screen addressed both TGR and Prx2, the assay required post-screen target deconvolution for further characterization of the actives. In addition, the fluorescence assay was also subject to fluorescence interference from compound library members. We have developed a 1536-well-based kinetic HTS assay to address TGR alone. The assay followed the reduction of 5, 5'-dithiobis (2-nitrobenzoic acid) (DTNB) (Ellman's reagent) by NADPH and measured the increase in absorbance at 412 nm of the reaction product, TNB. […] This assay format can be used to screen the current MLSMR collection (with >300K compounds available) to find novel TGR inhibitors. Furoxan is a good choice to serve as a positive control in the primary HTS assay.
Three microliters of reagents (100 uM NADPH and 20 nM TGR or 100 uM NADPH as no-enzyme control) were dispensed into 1,536-well black clear-bottomed plates. Compounds (23 nL) were transferred via Kalypsys pin tool equipped with 1536-pin array (10 nL slotted pins, V&P Scientific, San Diego, CA). The plates were then be incubated for 15 min at room temperature, and 1 uL aliquot of 500 uM NADPH were added, immediately followed by a 1 uL aliquot of 15 mM DTNB to start the reaction. The plate was transferred to a ViewLux high-throughput CCD imager (Perkin-Elmer, Wellesley, MA) where kinetic measurements of the TNB absorbance were acquired using a 405 excitation filter. Throughout the screen, reagent bottles and all liquid lines were made light-tight to minimize reagent degradation. All screening operations were performed on a fully integrated robotic system (Kalypsys, San Diego, CA) containing one RX-130 and two RX-90 anthropomorphic robotic arms (Staubli, Duncan, SC). Library plates were screened starting from the lowest and proceeding to the highest concentration, and a "double-dipping" step of the highest concentration was required to access higher concentrations of compounds. Vehicle-only plates, with DMSO being pin-transferred to the entire column 5-48 compound area, were inserted uniformly at the beginning and the end of each library in order to monitor for and record any shifts in the background, which can be affected by reagent dispensers or loss in enzyme activity overtime. […]
On the % scale 0 is the no-effect control and ±100 the full control effect; potency means the concentration at half of the fitted maximal effect.

| SMILES | activity change, negative = inhibition | Potency |
| --- | --- | --- |
| O=C(CCS(=O)(=O)c1ccccc1)N(Cc1cccnc1)c1nc2c(F)cccc2s1 | – | 0.562 µM (active) |
| O=C(CCN1CCCCC1)N=Nc1c(O)[nH]c2ccccc12 | – | 11.2 µM (active) |
| Cc1cccc(C)c1NC(=O)CS(=O)CC(=O)N1CCN(c2ccccc2)CC1 (centres undefined) | -8.81% (inactive) | – |
| COc1ccc(CCN2C(=O)CC(N3CCC(C(N)=O)CC3)C2=O)cc1OC (centres undefined) | – | 3.16 µM (active) |
| CCN1CCN(c2ncc3c(n2)CC(c2ccccc2O)CC3=O)CC1 (centres undefined) | 3.56% (inactive) | – |
| Cc1cc2c(cc3c(SCc4cccc(Cl)c4)nnc(C)n32)o1 | 2.97% (inactive) | – |
| O=C1c2cccc(OCC(=O)N3N=C(c4cccs4)CC3c3ccc(F)cc3)c2CCN1Cc1ccccc1 (centres undefined) | 2.05% (inactive) | – |
| Brc1ccc(CSc2ccc(-c3ccco3)nn2)cc1 | – | 17.8 µM (active) |
| COc1cc(Cl)c(C)cc1NC(=O)CCc1nc2cccnc2n1Cc1cccs1 | -18.2% (inactive) | – |
| O=C(O)CCC(=O)N(Cc1cccs1)Cc1cccs1 | -0.146% (inactive) | – |
| O=C(CSc1nnc(-c2ccc(NS(=O)(=O)c3ccccc3)cc2)o1)NCC1CCCO1 (centres undefined) | 1.62% (inactive) | – |
| COc1ccc(NC(=O)CSc2nc(SC)ns2)c(OC)c1 | 26.6% (inactive) | – |
| CCN(CCCNC(=O)c1cc2c(=O)n(CC)c3ccccc3c2s1)Cc1ccccc1 | 1.45% (inactive) | – |
| CCOc1cccc(/C=N/N2C(=O)CSC2=S)c1O | – | 3.55 µM (active) |
| Cc1cc(N)n(-c2ccc(S(=O)(=O)N3CCCC3)cc2[N+](=O)[O-])n1 | – | 50.1 µM (active) |
| O=C(Nc1nonc1-c1ccc(Cl)cc1)c1ccco1 | 5.07% (inactive) | – |
| Cc1ccc(C)c(N2CCN(S(=O)(=O)c3ccc4c(c3)C(C(C)C)C(=O)N4)CC2)c1 (centres undefined) | 7.18% (inactive) | – |
| CC(/C=N/NC(=O)c1cc(-c2ccc3ccccc3c2)n[nH]1)=C\c1ccco1 | -18.4% (inactive) | – |
| COC(=O)CCNc1ccc2c(c1)OCCO2 | -0.529% (inactive) | – |
| CCOC(=O)c1ccc(NC(=O)CS(=O)(=O)c2cn(CC)c3ccccc23)cc1 | 1.35% (inactive) | – |
| COc1ccc(Cl)cc1NC(=O)C(C)Sc1nc2c(c(=O)[nH]1)CCCC2 (centres undefined) | -7.09% (inactive) | – |
| CC(C)(C)OC(=O)N1CCC(c2c(C(=O)N3CCN(c4cccc(Cl)c4)CC3)cnn2-c2cccc(Cl)c2)CC1 | 14.1% (inactive) | – |
| CCCCOC(=O)CNc1nnc(SCC(=O)OCC)[nH]c1=O | – | 14.1 µM (active) |
| CCOC(=O)C1=C(c2ccccc2)Nc2ncnn2C1c1ccc(Cl)cc1 (centres undefined) | 0.261% (inactive) | – |
| Cc1ccc(CC2CC(=O)N(c3ccc4c(c3)OCCO4)C2=O)cc1 (centres undefined) | 0% (inactive) | – |

| SMILES | activity change, negative = inhibition | Potency |
| --- | --- | --- |
| O=C(/C=C/c1ccccc1Cl)Nc1ccc(S(=O)(=O)Nc2ncccn2)cc1 | 6.23% (inactive) | – |
| O=[N+]([O-])c1cccc(S(=O)(=O)NCc2ccccn2)c1 | -6.1% (inactive) | – |
| CNc1ccc(-c2nc(-c3ccccc3C)no2)cc1[N+](=O)[O-] | -3.25% (inactive) | – |
| CCCCN(CC)C(=O)c1c[nH]c2ccc(S(=O)(=O)Nc3cccc(OC)c3)cc2c1=O | 3.28% (inactive) | – |
| C1=C(N2CCOCC2)/C(=C/c2nc3ccccc3[nH]2)CC1 | – | 5.62 µM (active) |
| COc1ccccc1NC(=O)[C@H](COCc1ccccc1)NC(=O)OC(C)(C)C | -24.2% (inactive) | – |
| Cc1ccc(C2CCN(C(=O)c3cnn(-c4ccccc4Cl)c3C3CCN(C(=O)OC(C)(C)C)CC3)C2)cc1 (centres undefined) | -6.14% (inactive) | – |
| Cc1ccc(-c2cc(C(F)(F)F)c(C#N)c(SCC(=O)Nc3ccccc3)n2)cc1 | 6.14% (inactive) | – |
| COc1ccc(/C=C(\C#N)C(=O)OCC(=O)N(C)C2CCS(=O)(=O)C2)cc1 (centres undefined) | -0.0993% (inactive) | – |
| CCC(=O)Nc1c(C(=O)N2CCN(c3ccc(F)cc3)CC2)oc2ccccc12 | -2.54% (inactive) | – |
| Cc1ccccc1CSc1nc(-c2ccccc2)nc2c1Cc1c(CO)cnc(C)c1O2 | – | 39.8 µM (active) |
| O=S(=O)(O)Oc1c[nH]c2ccccc12 | – | 20 µM (active) |
| O=C(CSc1nnc2scc(-c3ccc(F)cc3)n12)NCc1ccco1 | -0.356% (inactive) | – |
| CCOc1ccccc1CNCc1c(C(=O)O)c(C)n(Cc2ccc(C)cc2)c1C | -3.22% (inactive) | – |
| COc1cccc(CNC(=O)CCc2nc(-c3ccc(C)cc3)no2)c1 | 18.6% (inactive) | – |
| Cc1ccc(S(=O)(=O)NCc2nc3nc(C)cc(C)n3n2)cc1 | -1.78% (inactive) | – |
| O=C(Cn1c(=O)n(Cc2cccs2)c(=O)c2cccnc21)Nc1ccc(F)cc1 | -3.83% (inactive) | – |
| O=C(CCCN1C(=O)/C(=C/c2cccs2)SC1=S)Nc1ccc(O)cc1 | -9.78% (inactive) | – |
| CCCN1C(=O)C(O)(CC(=O)c2ccc(CC)cc2)c2cc(Br)ccc21 (centres undefined) | -0.17% (inactive) | – |
| Cc1noc2ncnc(NCc3ccccc3Cl)c12 | -1.77% (inactive) | – |
| COc1ccccc1C(c1nnnn1CC1CCCO1)N1CCN(c2ccccc2)CC1 (centres undefined) | -1.2% (inactive) | – |
| CN(C)CCCN(C(=O)c1ccc(S(=O)(=O)N2CCCc3ccccc32)cc1)c1nc2ccc(F)cc2s1 | -19.5% (inactive) | – |
| CCN1C(=O)[C@@H]2[C@@H](c3ccc(-c4ccc(OC)cc4)c(OC)c3)N3CCC[C@@]3(C(=O)OC)[C@@H]2C1=O | 2.71% (inactive) | – |
| Cc1ccc(OCC(=O)c2cc(C)n(Cc3ccco3)c2C)c([N+](=O)[O-])n1 | – | 35.5 µM (active) |
